Experimental data published in the supplement of paper PMC3334620.
Whole data set: some 33,000 sequences, median “E-score (-0.5 to 0.5)” near -0.016, cut for the highest 2% near 0.3. This is one part of a sample in which the highest values are shown more often than they occur.

molecular target: T1, Yer184c (UniProt P39961); experiment: PBM E-score (8-mer binding enrichment) (E-score (-0.5 to 0.5)); higher = stronger / more preferred TF binding; conditions: protein concentration: 100 nM; construct: GST-full length
T1 sequence: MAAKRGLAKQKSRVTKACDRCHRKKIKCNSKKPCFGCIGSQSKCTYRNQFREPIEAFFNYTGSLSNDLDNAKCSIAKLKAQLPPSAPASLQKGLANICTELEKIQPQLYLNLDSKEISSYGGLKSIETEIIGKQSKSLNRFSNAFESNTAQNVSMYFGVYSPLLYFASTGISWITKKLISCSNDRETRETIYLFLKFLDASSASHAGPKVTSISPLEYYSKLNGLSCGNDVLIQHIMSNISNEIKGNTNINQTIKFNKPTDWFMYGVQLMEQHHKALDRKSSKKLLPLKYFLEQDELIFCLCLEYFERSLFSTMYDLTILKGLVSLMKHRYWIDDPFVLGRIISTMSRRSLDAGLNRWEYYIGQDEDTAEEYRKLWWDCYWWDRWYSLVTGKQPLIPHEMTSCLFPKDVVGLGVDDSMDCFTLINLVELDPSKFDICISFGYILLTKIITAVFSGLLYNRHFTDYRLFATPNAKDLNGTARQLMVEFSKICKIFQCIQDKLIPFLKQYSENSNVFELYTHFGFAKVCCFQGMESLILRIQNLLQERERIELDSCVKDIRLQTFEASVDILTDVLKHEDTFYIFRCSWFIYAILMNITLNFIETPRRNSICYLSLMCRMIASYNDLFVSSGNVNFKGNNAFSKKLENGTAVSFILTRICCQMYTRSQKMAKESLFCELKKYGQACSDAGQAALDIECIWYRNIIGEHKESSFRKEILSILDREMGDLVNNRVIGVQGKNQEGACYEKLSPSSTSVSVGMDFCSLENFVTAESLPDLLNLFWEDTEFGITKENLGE
Protocol: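 Universal 'all 10-mer' protein binding microarrays (Agilent AMADID 015681) probed with GST-tagged S. cerevisiae TFs (full-length or DBD) made by in vitro transcription/translation (PURExpress), about 100-200 nM. Bound TF was detected with fluorescent anti-GST. Each ungapped 8-mer (which stands for itself and its reverse complement) is scored by the PBM enrichment score (E-score), a modified Wilcoxon-Mann-Whitney statistic from -0.5 to +0.5, computed with the Universal PBM Analysis Suite. Scale: above 0.35 generally sequence-specific binding.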

Sequence | PBM E-score
CCTCGGCC | 0.257
ACACCGGA | 0.246
ATATCACC | 0.093
AACGATGT | 0.13
CGAAATAA | 0.255
AGCCGGAA | 0.423
CGGAACGA | 0.306
ACGGCGCG | 0.232
AGACCGAT | 0.0681
ATAGATCA | 0.216
GTCCCACA | 0.00972
GAATACGA | 0.118
ACCTTACG | 0.00591
CTTCCGTC | 0.209
CAGGATCG | -0.0543
CCGACTTA | 0.304
CAAGCCGG | 0.327
GAAATTAA | 0.337
ATTTCCGA | 0.359
CGGCATGA | 0.313
AAATTCCC | -0.0964
CTTCCGAA | 0.39
GGTCCGTA | 0.178
CACGGATC | 0.256
ACATACCA | -0.12

Sequence | PBM E-score
AGGCTGAT | -0.161
ATCCGGTA | 0.206
ACTTCATA | -0.0295
CGCCGAAA | 0.293
GTCCCGGA | 0.318
CGTAGCTC | -0.0585
AATAAATA | 0.414
AAACCGGT | 0.216
ATCCGGAT | 0.442
AAGCGCCA | -0.208
GCATTCCC | -0.182
CGGGTTCC | 0.246
CGGCACTC | 0.124
CAACCGAC | 0.238
ACGCTTCC | 0.0165
TCGAGAAA | 0.0245
AACGCCAG | 0.0264
GCTTCCGA | 0.306
GCTAGCGA | -0.147
CACCGAGC | 0.231
CGGCCTTC | 0.33
CGGAGACC | 0.0297
GACTAGTA | -0.12
GACCGGAA | 0.232
CCCGGAGA | 0.222

Sequence | PBM E-score
ATTGTTCA | 0.112
CCCGGCAC | 0.0863
ACCCAATC | -0.00791
GCAGGATA | -0.168
ATTGTTCC | 0.267
CCAGCTTC | -0.0253
TCGGTAGA | 0.307
ATATCGGA | 0.277
CAACCGGG | 0.14
ATGCTATG | -0.117
AAAAATAA | 0.237
GATATATA | 0.349
TCACGGCA | 0.096
ATGAAGCA | -0.0497
ATTCCGAC | 0.211
CAATTCAG | -0.0853
CGTGGCAA | -0.0803
GTAACTCA | -0.0122
GCCCGTGA | -0.132
CCGGCAAC | 0.293
GGCGGGAA | 0.0413
CGAACACG | 0.172
ATATATCA | 0.115
ATCAACTA | 0.178
ATTTGTGA | 0.0908

Sequence | PBM E-score
AATCCGGT | 0.36
CTCCGGCA | 0.359
GAACAATA | 0.313
GTTTAAAC | 0.32
GCGCCGCC | 0.122
ACGCCGGA | 0.227
AACTCCGA | 0.325
ACGAATAG | -0.0621
GCTCGGAA | 0.334
AACGGAGA | 0.107
CGCTTAAG | -0.133
CACCCCCA | -0.206
CCCGAGGC | -0.013
ATATATTC | 0.319
CCCACGAA | -0.0234
CACGTTCC | -0.176
GAGCCCCA | -0.266
AGTGTGCA | -0.0513
GGTGGGAC | -0.349
GGACGCCA | -0.224
AAATAAAT | 0.34
AGCGGCCA | -0.161
AATGTTAT | 0.184
CGGCCCCA | -0.282
ACCCCGGC | 0.0581

Sequence | PBM E-score
CCGAATCC | 0.322
AGCCGGTG | 0.225
CCCTAAAA | -0.238
ATGAGTAA | 0.0956
ATCCGATC | 0.235
GAGCCGCC | 0.0613
GTCTTTCA | -0.0723
CTCCGAGA | 0.247
ACTCCGAG | 0.233
GCGGAAGC | 0.105
AGTATCCC | -0.0953
ACCCGGCG | 0.198
AATCCGTA | 0.0372
GAGTGGCC | -0.0531
AGCTACCT | -0.0785
CATCGGAA | 0.278
AGCGGATA | 0.0602
CATCGCAG | -0.28
CCCGTTAA | -0.0453
AATGCTCG | -0.0329
GCCGGTAC | 0.229
CGGAAGCC | 0.211
ATCGGAAC | 0.291
GTCGGCTA | 0.153
CCCTACCC | -0.256

Sequence | PBM E-score
AGTGCCTG | -0.132
CCGGCATC | 0.322
GCAGCAGC | -0.0995
ACTGCCGA | 0.262
ATATAAAC | 0.17
AGTCCGAC | -0.14
GACGGACA | 0.121
AGAGCTTA | 0.0135
CCTCCGTA | -0.0207
ACCGGCAG | 0.0457
AACTCCGT | 0.222
CACGGACC | 0.192
CGGCACCA | 0.256
CCGGATAG | 0.342
ATTTTTAA | 0.333
GCCTGTGA | -0.282
TTATATAA | 0.225
ACGAAAGC | 0.0461
ATTTATTA | 0.216
ACCCTAAC | -0.0425
CGCCGATC | 0.129
AAACTGTC | -0.133
TTACGGAA | 0.355
AACAAGAA | 0.257
AAGCTCCG | 0.339

Sequence | PBM E-score
CAGGCCCA | -0.211
CACCCCGC | 0.0453
GGAGGTAA | -0.0289
AAACCCGG | 0.337
AAGCAGTA | -0.209
GGGGAACA | -0.17
ATTTTCGG | 0.377
ATCACGGA | 0.307
AGTCGCAA | -0.0383
AATGCCCG | -0.121
AGGCAAGA | -0.112
GCTTCGCA | -0.163
ATCCGACA | 0.162
GAATATAA | 0.085
TCCGGAAA | 0.449
ATGCCGTC | 0.0209
AGACCCAA | -0.134
ACGGTAGA | -0.0773
CCGGCCCG | 0.386
AAAGCCGT | 0.262
CGGTAAAG | 0.314
ACTGCAAA | 0.0905
CATGCCGA | 0.336
CGTCAACC | -0.137
CGGACAAA | 0.353

Sequence | PBM E-score
TGCAAACA | -0.168
CGGATATC | 0.285
AATACCGA | 0.165
CGGCTCAC | 0.183
ATATTTAC | 0.202
ACCGGACC | 0.29
GGCGGAAC | 0.199
AGGTAGGA | -0.06
AACGGATA | 0.374
AGGTTAAC | -0.037
CCTTGGAA | 0.00859
GGGAATCA | 0.0818
ACCGGACT | 0.101
GTCGAGAA | -0.0535
ATTGCAAC | 0.0297
ACAAGTAC | 0.00537
CAGCAAAA | -0.0176
CTCAACAG | -0.0543
AGTTCCGA | 0.313
TCCGAAAA | 0.264
AGGCATTA | -0.187
AATCCGAT | 0.275
CCTACTGA | -0.151
AAGCAGAC | -0.195
TGACTGAA | -0.14

Sequence | PBM E-score
GTATAAAC | 0.256
AGCCCGGC | 0.309
ACGGCCGG | 0.372
GTTCGGCA | 0.368
TCCGAGAA | 0.324
AGACCTAA | -0.106
GGCGCCTA | -0.0826
GCGGCTTA | 0.025
CCATAACC | -0.184
CTCCGGAA | 0.402
AAGGCTAT | -0.0663
CCCACAGA | -0.227
AATATTCC | 0.342
ACCCGGGC | 0.233
ATGAAACA | 0.02
ACTCGGGA | 0.199
GACCAAAA | 0.309
ACCGAGCC | 0.221
ACGAGCCG | 0.22
